A3G deaminase – blocks human APOBEC3G single-stranded DNA deamination; 330,000 tested, 0.28% active; inhibition, % at 20 µM; AID 493012; recombinant A3G, ssDNA deamination FAM/TAMRA fluorescence;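 active = inhibition of at least 40% at 20 µM, with no more than 30% in the related APOBEC3A deaminase screen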;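 also: plate controls were DMSO wells with A3G for no effect and wells lacking A3G enzyme for full effect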
Target sequence (Q9HC16 whole entry, looked up): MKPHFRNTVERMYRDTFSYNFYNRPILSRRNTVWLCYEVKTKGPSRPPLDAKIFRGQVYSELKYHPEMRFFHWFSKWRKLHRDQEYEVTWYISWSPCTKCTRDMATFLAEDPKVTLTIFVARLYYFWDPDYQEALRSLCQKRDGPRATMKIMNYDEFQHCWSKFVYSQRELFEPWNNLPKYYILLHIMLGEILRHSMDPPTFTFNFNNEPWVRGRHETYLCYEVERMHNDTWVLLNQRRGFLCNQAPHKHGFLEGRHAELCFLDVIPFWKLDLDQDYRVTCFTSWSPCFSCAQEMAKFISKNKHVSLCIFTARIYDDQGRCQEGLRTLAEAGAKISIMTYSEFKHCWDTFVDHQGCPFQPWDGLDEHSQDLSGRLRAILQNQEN
PHOSPHO1 block – PHOSPHO1 (human) inhibition. recombinant PHOSPHO1, absorbance phosphatase assay. 290,000 tested, 1.1% active. inhibition, % at 13.3 µM; in the data active = inhibition above about 60%
MITF TRPM1 HTS – MITF TRPM1 promoter activation in melanoma cells. 300,000 tested, 0.75% active. activation, % at 12.5 µM. SK-MEL-5 TRPM1-promoter luciferase, 24 h; % of positive control, neutral wells = 0. AID 588334;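 active = mean activation of at least 80% with every replicate also reaching 80%; inconclusive = mean reaches 80% but some replicate falls short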;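 also: 0% = neutral control wells and 100% = parthenolide positive control wells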
A3A deaminase – human APOBEC3A DNA deaminase inhibition | inhibition, % at 20 µM | AID 493011 | recombinant A3A, FAM/TAMRA ssDNA deamination fluorescence | P31941 | 330,000 tested, 0.41% active;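 active = at least 40% inhibition at 20 µM here, with at most 30% in a related deaminase screen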;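 also: plate controls were A3A with DMSO for no effect and wells lacking A3A enzyme for full effect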
Target sequence (P31941 whole entry, looked up): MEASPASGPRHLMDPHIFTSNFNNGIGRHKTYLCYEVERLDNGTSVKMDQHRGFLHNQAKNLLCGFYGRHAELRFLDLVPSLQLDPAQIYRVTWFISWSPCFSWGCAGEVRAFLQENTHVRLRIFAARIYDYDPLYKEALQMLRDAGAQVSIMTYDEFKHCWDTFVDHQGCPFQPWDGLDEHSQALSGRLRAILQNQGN
esBAF inh – SWI/SNF esBAF complex inhibition. reporter increase, % at 12.5 µM. mouse ES cells, Bmi1-luciferase knock-in reporter, 24 h; 100% = twice the neutral-well signal. 350,000 tested, 2% active; in the data active = activation above about 40%; inconclusive = no clear call, values can overlap the other calls;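 also: 0% = median of the plate's neutral control wells and 100% = double that signal; a rise in the Bmi1 reporter signal indicates esBAF inhibition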
Wnt act – Wnt/beta-catenin pathway activation | activation, % at 9.35 µM | Wnt/beta-catenin reporter cell assay, activator, plate reader | AID 743398 | 300,000 tested, 1.2% active; in the data active = activation above about 30%, passing the limit was not always enough; inconclusive = no clear call, values can overlap the other calls;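 also: 0% = neutral control wells and 100% = positive control wells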
Active calls of the source: *. Shown are actives, neighbours in structure and some others; about 3.6% of the full set was active somewhere.

O=C(Nc1ccc2c(c1)OCO2)c1c(Cl)nc2sccn12 was read as A3G deaminase -6, PHOSPHO1 block 1, MITF TRPM1 HTS 94*, A3A deaminase -1 and esBAF inh 49*.
Screening C[C@@H]1CCCCO[C@H](CN(C)C(=O)CCCN(C)C)[C@H](C)CN([C@H](C)CO)C(=O)c2cc(NC(=O)Nc3cccc4ccccc34)ccc2O1 returned esBAF inh -1.
For Cc1ccc(C2=N/C(=C\c3c(C)nn(-c4ccccc4)c3N3CCCC3)C(=O)O2)cc1 the results were A3G deaminase -6, PHOSPHO1 block 20, MITF TRPM1 HTS 1, A3A deaminase -1, esBAF inh 0 and Wnt act -2.
For CCc1cccc(NC(=O)CSC2=NS(=O)(=O)c3ccccc32)c1 the results were A3G deaminase -26, PHOSPHO1 block 94*, MITF TRPM1 HTS -55, A3A deaminase -1, esBAF inh -11 and Wnt act -1.
`CC(=O)NC(CC(=O)NC1CCCCC1)c1ccccc1` (stereo not given) gave A3G deaminase -7, PHOSPHO1 block -9, MITF TRPM1 HTS 6, A3A deaminase 30, esBAF inh 4 and Wnt act 1.
Screening Cc1[nH]c2ccccc2c1/C=C/c1nc2ccccc2c(=O)[nH]1 returned A3G deaminase -7, PHOSPHO1 block 18, MITF TRPM1 HTS 93*, A3A deaminase 0, esBAF inh 46* and Wnt act -1.
`O=C(Cc1ccncc1)NCC[C@H]1CC[C@H](NC(=O)C2CC2)[C@@H](CO)O1` gave esBAF inh -2.
O=C(Nc1ccc(/C=C/c2nc3ccccc3o2)cc1)c1c(F)cccc1F was read as A3G deaminase -2, PHOSPHO1 block -9, MITF TRPM1 HTS 18, A3A deaminase 1, esBAF inh -4 and Wnt act -4.
CC(C)CC(=O)Nc1ccc2oc(-c3cccnc3)nc2c1 was read as A3G deaminase 1, PHOSPHO1 block -10, MITF TRPM1 HTS 55, A3A deaminase -2 and esBAF inh 50*.
For COc1ccccc1NC(=O)N[C@@H]1CC[C@H](CCNC(=O)c2ccc3c(c2)OCO3)O[C@@H]1CO the results were esBAF inh -3.
COc1ccc(C#Cc2cnc3c(c2)C(=O)N([C@@H](C)CO)C[C@H](C)[C@@H](CN(C)C(=O)CC2CC2)O3)cc1 was read as esBAF inh -50.
`C[C@H]1CN([C@@H](C)CO)C(=O)c2cc(C#CC3(O)CCCC3)cnc2O[C@@H]1CN(C)C(=O)Cc1ccncc1` gave esBAF inh -3.
For O=C(CSc1nc2ccccc2n1CCc1ccccc1)NC1CCS(=O)(=O)C1 (stereo not given) the results were A3G deaminase -6, PHOSPHO1 block 97*, MITF TRPM1 HTS 0 and A3A deaminase -3.
For Oc1[nH]c2ccccc2c1C=Nc1ccccc1 the results were A3G deaminase -8, PHOSPHO1 block -6, MITF TRPM1 HTS inconclusive, A3A deaminase 0, esBAF inh inconclusive and Wnt act 45*.
For c1ccc(CCc2nc3ccccc3[nH]2)cc1 the results were A3G deaminase -6, PHOSPHO1 block 12, MITF TRPM1 HTS 69, A3A deaminase -5, esBAF inh 20 and Wnt act 42*.
Screening Clc1cccc(-c2nnc3sc(-c4ccc5c(c4)OCO5)nn23)c1 returned PHOSPHO1 block 75*.
For CO[C@@H]1CN(C)C(=O)c2cc(NC(=O)c3ccc4c(c3)OCO4)ccc2OC[C@@H](C)N(CC2CC2)C[C@@H]1C the results were esBAF inh 6.
Screening CCc1nnc(NC(=O)CSc2ccc(-c3ccco3)nn2)s1 returned A3G deaminase 13, PHOSPHO1 block 72*, MITF TRPM1 HTS 0, A3A deaminase 24 and Wnt act -1.
COc1cc(C(=O)Nc2nc(C)c(Cc3ccc4c(c3)OCO4)s2)cc(OC)c1OC was read as A3G deaminase 21, PHOSPHO1 block 74*, MITF TRPM1 HTS -22, A3A deaminase -3, esBAF inh -21 and Wnt act -1.
CCN1C(=S)SC(=O)C1=C1C=C(C)N(Cc2ccco2)C(C)=C1 was read as A3G deaminase -2, PHOSPHO1 block 66*, MITF TRPM1 HTS 57, A3A deaminase 1, esBAF inh 72* and Wnt act 19.
`Cc1ccc(S(=O)(=O)N(C)C[C@@H]2Oc3ccc(NC(=O)NC4CCCCC4)cc3CC(=O)N([C@@H](C)CO)C[C@H]2C)cc1` gave esBAF inh 8.
Screening O=C1NC(c2ccccc2Br)=N/C1=C\c1ccco1 returned A3G deaminase 6, PHOSPHO1 block 22, MITF TRPM1 HTS 46, A3A deaminase 9 and Wnt act 70*.
`CC(C)COC(=O)N(C)C[C@@H]1OCc2cn(nn2)CCCC(=O)N([C@H](C)CO)C[C@H]1C` gave esBAF inh 4.
Screening Cc1nc2sc3c(c2c(=O)o1)CCC3 returned A3G deaminase -4, PHOSPHO1 block 0, A3A deaminase 6 and esBAF inh -4.
Cc1ccc(-c2nc(N)s[n+]2-c2ccccc2)cc1 was read as PHOSPHO1 block 11, MITF TRPM1 HTS 10 and Wnt act 53*.
`O=S(=O)(CCc1nc2ccccc2s1)c1ccc(Cl)cc1` gave A3G deaminase -3, PHOSPHO1 block 13, MITF TRPM1 HTS -9, A3A deaminase 2, esBAF inh 6 and Wnt act -4.
Screening O=C(c1ccc(F)cc1)N1CCOCC1 returned A3G deaminase -9, PHOSPHO1 block 47, MITF TRPM1 HTS 4, A3A deaminase -3, esBAF inh -1 and Wnt act -1.
Screening C[C@H](CO)N1C[C@H](C)[C@H](CN(C)Cc2ccc(Oc3ccccc3)cc2)Oc2ccc(NC(=O)Nc3ccc(C(F)(F)F)cc3)cc2C1=O returned esBAF inh -5.
C[C@@H]1CCCCO[C@H](CN(C)C(=O)CCCN(C)C)[C@H](C)CN([C@@H](C)CO)C(=O)c2cc(N(C)C)ccc2O1 was read as esBAF inh -1.
Cc1ccc(S(=O)(=O)Nc2cccc3c2O[C@H](CN(C)C(=O)NC(C)C)[C@H](C)CN([C@H](C)CO)C3=O)cc1 was read as esBAF inh -1.
CCOc1ccc(NC(=O)CCN2CCN(S(=O)(=O)c3cc(Cl)ccc3OC)CC2)cc1 was read as A3G deaminase -1, PHOSPHO1 block 18, MITF TRPM1 HTS -10, A3A deaminase -2, esBAF inh 13 and Wnt act -3.
For CCn1c2ccccc2c2cc(/C(C)=N/O)ccc21 the results were A3G deaminase -9, PHOSPHO1 block 1, MITF TRPM1 HTS 5, A3A deaminase -7, esBAF inh 1 and Wnt act -2.
